# Results from PubChem BioAssay (NCI).
# This is part of a sample that, as a whole, favours compounds with a hit. Of some 83,000 tested, about 20% had one in any assay.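 For each line, cells grew in 96-well plates with the test compound present at a single concentration for 48 hours.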 Unmarked numbers belong to inactive results. Calls of active or inactive are those of the source. Rule for the calls: active = growth percent below 10; inactive = the rest.
# How the values were obtained:
# Experiment in all cases: NCI-60 one-dose screen, 48 h (100 = growth as untreated, 0 = no growth, -100 = all killed)
# Conditions in all cases: 10 µM unless noted
# HCT-15 colon = system: HCT-15 colon
# HT29 colon = system: HT29 colon
# SNB-75 CNS = system: SNB-75 CNS
# SNB-19 CNS = system: SNB-19 CNS
# U251 CNS = system: U251 CNS
# PC-3 prostate = system: PC-3 prostate
# SK-MEL-5 melanoma = system: SK-MEL-5 melanoma
# UACC-62 melanoma = system: UACC-62 melanoma
# SK-MEL-28 melanoma = system: SK-MEL-28 melanoma
# SK-MEL-2 melanoma = system: SK-MEL-2 melanoma
# SN12C renal = system: SN12C renal
# UO-31 renal = system: UO-31 renal
# TK-10 renal = system: TK-10 renal
# ACHN renal = system: ACHN renal
# CAKI-1 renal = system: CAKI-1 renal
# A498 renal = system: A498 renal
# MOLT-4 leukemia = system: MOLT-4 leukemia
# LOX IMVI melanoma = system: LOX IMVI melanoma
# EKVX NSCLC = system: EKVX NSCLC
# CCRF-CEM leukemia = system: CCRF-CEM leukemia
SMILES,growth (HCT-15 colon),growth (HT29 colon),growth (SNB-75 CNS),growth (SNB-19 CNS),growth (U251 CNS),growth (PC-3 prostate),growth (SK-MEL-5 melanoma),growth (UACC-62 melanoma),growth (SK-MEL-28 melanoma),growth (SK-MEL-2 melanoma),growth (SN12C renal),growth (UO-31 renal),growth (TK-10 renal),growth (ACHN renal),growth (CAKI-1 renal),growth (A498 renal),growth (MOLT-4 leukemia),growth (LOX IMVI melanoma),growth (EKVX NSCLC),growth (CCRF-CEM leukemia)
COc1ccc2c(c1)C/C(=C\c1cc(-c3cc(OC)c(OC)c(OC)c3)n[nH]1)C2=O,91.1%,89.3%,78.4%,91.9%,92.3%,56%,75.5%,88.1%,99.3%,94.7%,92.8%,76.6%,111%,81.7%,84.3%,87.4%,,,,
NC1(N)C=CC2=C(C=C1)C1(N)C3=C(C=CC(N)(N)C=C3)N2C2(N)C3=C(C=CC(N)(N)C=C3)N1C1=C2C=CC(N)(N)C=C1,94.7%,94.4%,93.9%,101%,83.3%,72.2%,75%,81.5%,99.1%,103%,82.2%,59.9%,119%,83.5%,70.8%,88.3%,32.6%,,,
Cc1cc(N=O)cc(C(C)(C)C)c1O,101%,85%,87.7%,98.7%,88.6%,74.5%,98.3%,,106%,85.2%,101%,92.3%,94.1%,108%,86.1%,74.3%,94.2%,98.3%,95.4%,82.5%
CC(C)(C)c1nc(-c2ccc(O)c(O)c2)cs1,36.3%,92.6%,73.1%,72.1%,46.9%,54%,54.4%,,87.8%,93.3%,59.5%,39.5%,89.2%,50%,54.8%,104%,44.1%,63.5%,88.9%,26.4%
COc1cc(C(=O)/C=C/c2cc(-c3ccc4c(c3)OCO4)n[nH]2)cc(OC)c1OC,19.6%,3.4% (active),26.7%,33.2%,5.54% (active),6.51% (active),63%,55.7%,76.2%,84.7%,25.7%,39.4%,67%,42.7%,66.3%,4.49% (active),,,,
O=C(NCN1C(=O)c2cccc3cccc(c23)C1=O)N1CCC(Cc2ccccc2)CC1,104%,70.1%,89.4%,92.5%,97.5%,72.9%,101%,,107%,103%,99.2%,72.2%,98%,101%,82.9%,-36% (active),,97.5%,93.4%,79.9%
COC(=O)[C@]12CC[C@@H](C)[C@H](C)[C@@H]1C1=CC[C@@H]3[C@@](C)(CC#N)C4=C(C[C@@]3(C)[C@]1(C)CC2)OC[C@]4(C)C=O,0.689% (active),-20.7% (active),19.3%,8.5% (active),-45.7% (active),9.95% (active),-89% (active),,-19.6% (active),-40.2% (active),1.64% (active),6.25% (active),3.82% (active),7.19% (active),9.24% (active),-91.7% (active),2.4% (active),-99% (active),-11.8% (active),1.66% (active)
COc1cc(-c2cc3ncccc3c3[nH]c(=O)c4cccnc4c23)cc(OC)c1OC,30.6%,8% (active),-3.35% (active),53.7%,16.8%,13.2%,-5.2% (active),,68.2%,44.6%,42.7%,36.2%,52.2%,46.7%,28.4%,-18.1% (active),31.6%,42.5%,33.2%,13.1%
COc1ccc(-c2cc(/C=C/C(=O)c3ccc(OC)c(OC)c3)[nH]n2)cc1,12.5%,1.11% (active),9.56% (active),27%,4.42% (active),4.36% (active),51.3%,37.3%,53.9%,69.2%,17.6%,36.4%,31.4%,29.8%,62.8%,-4.05% (active),,,,
COc1cc(-c2cc3ncccc3c3nc(OCCN(C)C)c4cccnc4c23)cc(OC)c1OC,23.1%,9.99% (active),-36.8% (active),15%,11.8%,16.2%,-7.91% (active),,31.6%,19.8%,2.68% (active),-70% (active),-82.7% (active),-74.5% (active),-37.3% (active),-72.6% (active),,-43.5% (active),32.8%,14.5%
COC(=O)[C@]12CC[C@@H](C)[C@H](C)[C@@H]1C1=CC[C@@H]3[C@@]4(C)C[C@@H](OC(C)=O)[C@H](OC(C)=O)[C@@](C)(COC(C)=O)[C@@H]4[C@H](O)C[C@@]3(C)[C@]1(C)CC2,7.64% (active),2.23% (active),34.6%,24.2%,7.43% (active),4.25% (active),-71.5% (active),,38.6%,-2.42% (active),11%,10.9%,-1.29% (active),11.8%,11.6%,5.15% (active),,2.68% (active),10.7%,12%
O=[N+]([O-])c1ccc(N/N=C(\C(=N/Nc2ccc([N+](=O)[O-])cc2[N+](=O)[O-])c2ccccc2)c2ccccc2)c([N+](=O)[O-])c1,84.3%,63.5%,99%,102%,36.4%,85.2%,94.3%,,101%,95.9%,97.5%,86.4%,-1.75% (active),95.7%,81.1%,103%,,97.7%,108%,58.4%
OCC(CO)(CCl)CCl,109%,96.6%,96.8%,98.7%,84.8%,80.2%,104%,,103%,87.8%,98.3%,104%,95%,104%,95%,111%,91.1%,98.2%,104%,90.4%
C[C@]12CC[C@@H]3c4ccc(O)cc4CC[C@H]3[C@@H]1C[C@H](O)[C@@H]2O,97.3%,109%,82%,102%,100%,92.4%,94.1%,,96.5%,104%,94.9%,78.2%,100%,93.7%,90.5%,92.6%,109%,92.4%,67.4%,103%
